Reference: PubChem BioAssay (NCI)
The panel holds about 83,000 compounds, 20% with a hit somewhere; the sample as a whole holds those more often.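 Note: values are percent growth. 100 is the growth of untreated cells, values between 100 and 0 indicate rising inhibition; between -100 and 0 indicates cell death.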 A number with no mark means an inactive call. Activity calls are given as the source filed them. The calls were made as follows: active = growth percent below 10; inactive = the rest.

Key:
Assay in all cases: NCI-60 one-dose screen, 48 h (100 = growth as untreated, 0 = no growth, -100 = all killed)
Settings in all cases: 10 µM unless noted
[1] = test system: NCI-H23 lung
[2] = test system: NCI-H322M lung
[3] = test system: HOP-62 NSCLC
[4] = test system: NCI-H460 lung
[5] = test system: HOP-92 NSCLC
[6] = test system: NCI-H522 lung
[7] = test system: A549/ATCC NSCLC
[8] = test system: 786-0 renal
[9] = test system: COLO 205 colon
[10] = test system: DU-145 prostate
[11] = test system: K-562 leukemia
[12] = test system: MALME-3M melanoma
[13] = test system: MDA-MB-231 breast
[14] = test system: RXF 393 renal
[15] = test system: SF-268 CNS
[16] = test system: SF-295 CNS
[17] = test system: SF-539 CNS
[18] = test system: UACC-257 melanoma
[19] = test system: M14 melanoma
[20] = test system: HCT-15 colon

| SMILES | growth [1] | growth [2] | growth [3] | growth [4] | growth [5] | growth [6] | growth [7] | growth [8] | growth [9] | growth [10] | growth [11] | growth [12] | growth [13] | growth [14] | growth [15] [%] | growth [16] | growth [17] | growth [18] | growth [19] | growth [20] |
| --- | --- | --- | --- | --- | --- | --- | --- | --- | --- | --- | --- | --- | --- | --- | --- | --- | --- | --- | --- | --- |
| CC[C@]1(O)C[C@@H]2CN(CCc3c([nH]c4ccccc34)[C@@](C(=O)OC)(c3cc4c(cc3OC)N(C)[C@H]3[C@@](O)(C(=O)OC)[C@H](OC(=O)CCCBr)[C@]5(CC)C=CCN6CC[C@]43[C@@H]65)C2)C1 | 33.1% | 38.7% | 29.2% | 5.85% (active) | -0.264% (active) | -27% (active) | 15.2% | 10.4% | -53.2% (active) | 5.82% (active) | 8.93% (active) | 39.4% | -16.5% (active) | 34.2% | 21.2 | 8.8% (active) | -10.4% (active) | 62% | -11% (active) | 10.5% |
| CCOC(=O)c1sc(-c2ccc(OS(=O)(=O)c3ccc(Br)s3)c(C=O)c2)nc1C | 11.9% | 83.8% | 19.6% | 77.6% | 26.5% | -5.7% (active) | 76.1% | 9.63% (active) | 84.8% | 21.2% | 9.45% (active) | 13.2% | 4.99% (active) | 51.7% | 16.4 | 32.8% | -5.53% (active) | 28.8% | 1.87% (active) | 1.83% (active) |
| S=C1CCCC(=S)N1 | 101% | 107% | 88% | 106% | 105% | 96.6% | 98.3% | 107% | 115% | 111% | 104% | 106% | 113% | 104% | 99.1 | 104% | 100% | 94.6% | 105% | 101% |
| COc1cc(C2C3=C(COC3=O)N(CCO)c3cc4c(cc32)CCC4)cc(OC)c1O (stereo not given) | 45.1% | 53.1% | 41.2% | -22.7% (active) | 97.5% | -24.5% (active) | 18.1% | 27% | 13.6% | -25.8% (active) | 14.7% | 54.7% | 18% | -35.8% (active) | 43.6 | -2.29% (active) | -22.6% (active) | 36.2% | 1.16% (active) | 17.9% |
| O=C(Nc1ccc(N2CCNCC2)cn1)c1[nH]ncc1Nc1ncnc2sc3c(c12)CCC3 | 10.7% | 63.8% | 76.2% | -59.2% (active) | 37.9% | 35.9% | -51.7% (active) | -85.5% (active) | 22.8% | -52.1% (active) | -65.2% (active) | -47.7% (active) | -48.9% (active) | 18.6% | 37.8 | 104% | -51% (active) | 67.8% | -60.7% (active) | -85.6% (active) |
| CCC(C)(C)C(=O)O[C@H]1C[C@@H](C)C=C2C=C[C@H](C)[C@H](CC[C@@H]3CC=CC(=O)O3)[C@H]21 | 78% | 103% | 108% | 101% | 75.3% | 39.4% | 78.7% | 110% | 72.7% | 82.7% | 32.8% | 94.1% | 96.9% | 41.3% | 85.7 | 97.5% | 96.1% | 60.4% | 61.3% | 63.9% |
| O=C(Nc1ccc(Br)cc1F)c1cc(I)ccc1O | 4.95% (active) | 2.64% (active) | 0.452% (active) | 6.01% (active) | -27.7% (active) | -30% (active) | 4.34% (active) | 2.92% (active) | 104% | 17.2% | 10.3% | -20.4% (active) | 32.3% | 1.53% (active) | 12.7 | 0.923% (active) | 9.06% (active) | -12.9% (active) | 16.8% | 11.9% |
| O=C(Nc1ccc(Cl)cc1F)c1cc(I)ccc1O | 12.1% | 17.8% | 21.9% | 15.7% | -24.6% (active) | -9.32% (active) | 17.6% | 77.2% | 106% | 31.9% | 14.9% | -1.76% (active) | 52.8% | 14.8% | 17.1 | 48.4% | 16.4% | 21.9% | 27.9% | 25.4% |
